# Measurements from PubChem BioAssay (NCI).
# About 83,000 compounds went through this panel and 20% of them were active in at least one assay; those are over-represented in the sample as a whole.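 Treatment: one concentration, 48 hours, 96-well format. Scoring: percent growth, with anything below 10 considered active.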 The source made the active and inactive calls.
# Tested on: HCT-116 colon
# Assay: NCI-60 one-dose screen, 48 h (100 = growth as untreated, 0 = no growth, -100 = all killed)
# Settings: 10 µM unless noted
row,Compound,growth
1,CCn1c(SCC(=O)c2ccc(Br)cc2)nnc1-c1ccncc1,105% (inactive)
2,O=C(Nc1ccc(NC(=O)c2cc(=O)[nH]c3ccccc23)cc1)Nc1cccc(C(F)(F)F)c1,41.1% (inactive)
3,Cc1ccc(S(=O)(=O)N2CCCC2CO)cc1 (stereo unspecified),96.8% (inactive)
4,COc1cccc(CNc2ncnc3c2ncn3C2OC(CO)C(O)C2O)c1O (stereo unspecified),10.2% (inactive)
5,CN(CCOc1ccc(C#N)cc1)CCOc1ccc(C#N)cc1,66.2% (inactive)
6,CC(C)n1cnc2c(=S)nc[nH]c21,106% (inactive)
7,Cc1nc(-c2ccccc2)cc2c(O)c(C(=O)NN)[nH]c(=O)c12,110% (inactive)
8,CCOC(=O)c1nc(Nc2ccc(NC(=O)Nc3ccc(F)cc3)cc2)c2ccccc2n1,101% (inactive)
9,C1=CN2CC(c3ccccc3)=NNC2c2ccccc21 (stereo unspecified),85.6% (inactive)
10,Nc1ncnc2c1N=C(c1ccc3c(c1)OCO3)CC(c1ccc([N+](=O)[O-])cc1)N2 (stereo unspecified),66.6% (inactive)
11,O=C1c2cccc(NCCN=Cc3cc(O)ccc3O)c2C(=O)c2c(NCCN=Cc3cc(O)ccc3O)cccc21,-17.3% (active)
12,COC(=O)c1cc(-c2ccccc2)[nH]c1N/N=C/c1c(Cl)cccc1Cl,-1.99% (active)
13,O=C(N/N=C/c1ccc(F)cc1)c1ccc(C(F)(F)F)nc1Nc1cccc(C(F)(F)F)c1,10.1% (inactive)
14,CCOc1nc(-c2ccccc2)cc2c(O)c(C(=O)NN)[nH]c(=O)c12,102% (inactive)
15,O=C(Nc1ccc(-c2nc(N3CCOCC3)c3cccn3n2)cc1)Nc1cccnc1,4.12% (active)
16,O=C1CNC(c2ccccc2)C(c2ccccc2)N1 (stereo unspecified),93% (inactive)
17,COc1cc(CNS(=O)(=O)c2ccc(C)cc2)ccc1OCc1cn(-c2ccc(Br)cc2)nn1,100% (inactive)
18,NC(=O)c1c(NC(=O)c2ccccc2)sc2c1CCC(=O)C2,8.7% (active)
19,CCCc1cc(NC)nc(S(=O)(=O)CC)n1,100% (inactive)
20,COC(=O)c1c2c(c(C)[n+]([O-])c1C)C(=O)C=C(NCc1ccc(OC)cc1)C2=O,-11.6% (active)
21,COC(=O)c1c2c(c[n+]([O-])c1C)C(=O)C(NCc1ccccc1)=CC2=O,1.8% (active)
22,C=CCc1c2c(c(OC)c3ccoc13)C(=O)/C(=C/c1ccccc1OC)O2,21.4% (inactive)
23,COc1cc(CNS(=O)(=O)c2ccc(C)cc2)ccc1OCc1cn(-c2ccc(F)cc2)nn1,83.6% (inactive)
24,Cc1ccc(Cl)cc1Nc1nc(C(F)(F)F)ccc1C(=O)N/N=C/c1cccnc1,25% (inactive)
25,O=C(O)/C(=C\c1ccc(Cl)cc1)c1ccc(Cl)cc1,98.1% (inactive)
26,Cc1cc(N)c2cc(NC(=O)/C=C\c3ccccc3Cl)ccc2n1,-73% (active)

# Tested on: KM12 colon
# Assay: as above
# Settings: 10 µM unless noted
row,Compound,growth
1,COC(=O)c1cc(-c2ccc(S(C)(=O)=O)cc2)[nH]c1N/N=C/c1c(Cl)cccc1Cl,20.6% (inactive)
2,Cc1cccnc1NC(=S)Nc1ncccc1C,107% (inactive)
3,O=C(c1ccc(-c2ccccc2)cc1)c1ccc([N+](=O)[O-])cc1,97% (inactive)
4,O=Nc1c(-c2c(O)[nH]c3ncccc23)[nH]c2ccccc12,15% (inactive)
5,CO[C@H]1/C=C(/C)CCC[C@H](C)[C@H](O)[C@@H](C)C(=O)C(C)(C)[C@@H](O)CC(=O)O[C@@H]1/C(C)=C/c1csc(C)n1,5.07% (active)
6,COc1ccc(-c2nc(/C=C3\SC(=NCc4ccccc4)NC3=O)c3ccccn23)cc1,-78% (active)
7,COc1ccc2c3c([nH]c2c1)C(=O)c1nc(C)ccc1C3=O,36.6% (inactive)
8,COc1cc(-c2cc(-c3ccc(N(C)C)cc3)nc(N3CCC(O)CC3)c2C#N)cc(OC)c1OC,-0.387% (active)
9,Cn1ccc2c3c(ccc21)CC3=O,112% (inactive)
10,COc1ccc2[nH]cc(C(c3cc(F)cc(F)c3)c3c[nH]c4ccc(OC)cc34)c2c1,83.6% (inactive)
11,CCOC(=O)CNP(=O)(OC[C@@H](Cc1ccccc1)NC(=O)c1cc2ccccc2s1)Oc1ccccc1 (stereo partly specified),42.3% (inactive)
12,N#Cc1c(NC(=O)c2ccccc2)sc2c1CCC(=O)C2,8.5% (active)
13,O=C1Nc2ccccc2/C1=C\c1nc(-c2ccccc2)n2ccccc12,74.3% (inactive)
14,COc1ccc2c(c1)[n+]([O-])c(C(=O)/C=C/C=C(\Cl)c1cc(OC)c(OC)c(OC)c1)c(C)[n+]2[O-],101% (inactive)
15,CCn1c(SCC(=O)c2ccc(Br)cc2)nnc1-c1ccncc1,106% (inactive)
16,O=C(Nc1ccc(NC(=O)c2cc(=O)[nH]c3ccccc23)cc1)Nc1cccc(C(F)(F)F)c1,53.3% (inactive)
17,Cc1ccc(S(=O)(=O)N2CCCC2CO)cc1 (stereo unspecified),104% (inactive)
18,COc1cccc(CNc2ncnc3c2ncn3C2OC(CO)C(O)C2O)c1O (stereo unspecified),36.6% (inactive)
19,CN(CCOc1ccc(C#N)cc1)CCOc1ccc(C#N)cc1,71.4% (inactive)
20,CC(C)n1cnc2c(=S)nc[nH]c21,102% (inactive)

row,Compound,growth
1,Cc1nc(-c2ccccc2)cc2c(O)c(C(=O)NN)[nH]c(=O)c12,115% (inactive)
2,CCOC(=O)c1nc(Nc2ccc(NC(=O)Nc3ccc(F)cc3)cc2)c2ccccc2n1,102% (inactive)
3,C1=CN2CC(c3ccccc3)=NNC2c2ccccc21 (stereo unspecified),99.4% (inactive)
4,Nc1ncnc2c1N=C(c1ccc3c(c1)OCO3)CC(c1ccc([N+](=O)[O-])cc1)N2 (stereo unspecified),78.4% (inactive)
5,O=C1c2cccc(NCCN=Cc3cc(O)ccc3O)c2C(=O)c2c(NCCN=Cc3cc(O)ccc3O)cccc21,-71.3% (active)
6,COC(=O)c1cc(-c2ccccc2)[nH]c1N/N=C/c1c(Cl)cccc1Cl,10.2% (inactive)
7,O=C(N/N=C/c1ccc(F)cc1)c1ccc(C(F)(F)F)nc1Nc1cccc(C(F)(F)F)c1,-4.29% (active)
8,CCOc1nc(-c2ccccc2)cc2c(O)c(C(=O)NN)[nH]c(=O)c12,104% (inactive)
9,O=C(Nc1ccc(-c2nc(N3CCOCC3)c3cccn3n2)cc1)Nc1cccnc1,9.01% (active)
10,O=C1CNC(c2ccccc2)C(c2ccccc2)N1 (stereo unspecified),100% (inactive)
11,COc1cc(CNS(=O)(=O)c2ccc(C)cc2)ccc1OCc1cn(-c2ccc(Br)cc2)nn1,103% (inactive)
12,NC(=O)c1c(NC(=O)c2ccccc2)sc2c1CCC(=O)C2,5.17% (active)
13,CCCc1cc(NC)nc(S(=O)(=O)CC)n1,113% (inactive)
14,COC(=O)c1c2c(c(C)[n+]([O-])c1C)C(=O)C=C(NCc1ccc(OC)cc1)C2=O,-3.93% (active)
15,COC(=O)c1c2c(c[n+]([O-])c1C)C(=O)C(NCc1ccccc1)=CC2=O,-0.692% (active)
16,C=CCc1c2c(c(OC)c3ccoc13)C(=O)/C(=C/c1ccccc1OC)O2,46.8% (inactive)
17,COc1cc(CNS(=O)(=O)c2ccc(C)cc2)ccc1OCc1cn(-c2ccc(F)cc2)nn1,97.6% (inactive)
18,Cc1ccc(Cl)cc1Nc1nc(C(F)(F)F)ccc1C(=O)N/N=C/c1cccnc1,34.7% (inactive)
19,O=C(O)/C(=C\c1ccc(Cl)cc1)c1ccc(Cl)cc1,97.6% (inactive)
20,Cc1cc(N)c2cc(NC(=O)/C=C\c3ccccc3Cl)ccc2n1,-83.8% (active)
